This is an account of results in PubChem BioAssay (EPA / NIEHS).

Assay [1] is described as follows: ATG_M_61_CIS: Attagene CIS-FACTORIAL HepG2 Assay for M61 Transcription Factor (Internal Marker) (AID 2282937; active = hit-call score of the fitted dose curve at least 0.9, where 1 is the maximum; inactive = score below 0.9). Conditions: HepG2 Attagene CIS-FACTORIAL M61 internal marker reporter; actives raise or lower the signal. An outline of the steps: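 Transfect HepG2 with MRTUs; dose 24 h; isolate RNA; reverse-transcribe with DNase I treatment; PCR-amplify, FAM-label and cut with HpaI for 2 h at 37 C; resolve by CE. Bidirectional fitting against DMSO.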

A short description of assay [2]: ATG_EGR_CIS: Attagene CIS-FACTORIAL HepG2 Assay for human Early Growth Response 1 (EGR1) (AID 2282938; active = hit-call score of the fitted dose curve at least 0.9, where 1 is the maximum; inactive = score below 0.9). Conditions: HepG2 Attagene CIS-FACTORIAL EGR reporter mRNA; actives raise or lower the signal. An outline of the steps:
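After a 24 h treatment of transiently transfected HepG2 cells, total RNA was reverse-transcribed and reporter sequences PCR-amplified, labelled and run on capillary electrophoresis. Reporters sit under cis-regulatory promoters sensing endogenous factors.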

A short description of assay [3]: ATG_GRE_CIS: Attagene CIS-FACTORIAL HepG2 Assay for human Glucocorticoid Response Elements (GRE) (AID 2282947; active = hit-call score of the fitted dose curve at least 0.9, where 1 is the maximum; inactive = score below 0.9). Conditions: HepG2 GRE cis-reporter, Attagene multiplex mRNA; actives raise or lower the signal. An outline of the steps:
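HepG2 cells transiently transfected with multiple cis-promoter reporter units measure endogenous TF activity; 24 h compound exposure. Reporter mRNA quantified by RT-PCR, FAM labelling, HpaI digestion and capillary electrophoresis; bidirectional fit vs DMSO baseline.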

A short description of assay [4]: ATG_M_06_CIS: Attagene CIS-FACTORIAL HepG2 Assay for M06 Transcription Factor (Internal Marker) (AID 2282950; active = hit-call score of the fitted dose curve at least 0.9, where 1 is the maximum; inactive = score below 0.9). Conditions: HepG2 Attagene CIS-FACTORIAL M06 internal marker reporter; actives raise or lower the signal. The gist of the method: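 Read-out is fluorescence of labelled reporter cDNA fragments resolved by capillary electrophoresis after RT-PCR. Cells: HepG2 carrying transfected cis-promoter reporter units, treated 24 h. Gain or loss of signal fitted relative to DMSO.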

A short description of assay [5]: ATG_PPRE_CIS: Attagene CIS-FACTORIAL HepG2 Assay for human Peroxisome Proliferator-activated Response Element (PPRE) (AID 2282958; active = hit-call score of the fitted dose curve at least 0.9, where 1 is the maximum; inactive = score below 0.9). Conditions: HepG2 PPRE cis-element reporter, Attagene transcription factor profiling; actives raise or lower the signal. The gist of the method: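 PPRE activity in HepG2: transient cis-reporter transfection, 24 h compound incubation, reporter mRNA by RT-PCR and CE fluorescence; gain/loss fitted against DMSO.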

Assay [6] can be described thus: ATG_RORE_CIS: Attagene CIS-FACTORIAL HepG2 Assay for human RAR-related Orphan Receptor Element (RORE) (AID 2282959; active = hit-call score of the fitted dose curve at least 0.9, where 1 is the maximum; inactive = score below 0.9). As to conditions: HepG2 Attagene cis-factorial RORE reporter, mRNA; actives raise or lower the signal. An outline of the steps:
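A 24-hour exposure of transfected HepG2 hepatoma cells precedes RNA isolation and reporter RT-PCR. Labeled products are digested with HpaI and resolved by capillary electrophoresis, with gain or loss of signal scored relative to DMSO.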

Assay [7] is described as follows: ATG_TGFb_CIS: Attagene CIS-FACTORIAL HepG2 Assay for human Transforming Growth Factor (TGF) (AID 2282967; active = hit-call score of the fitted dose curve at least 0.9, where 1 is the maximum; inactive = score below 0.9). Conditions: HepG2 Attagene CIS TGFb reporter, mRNA transcription; actives raise or lower the signal. The gist of the method: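 Transient MRTU transfection of HepG2 (FuGene 6). Dose 24 h. TriZol RNA, oligo(dT) RT, PCR, 6-FAM primer extension, HpaI cut, CE. Bidirectional fit, DMSO = baseline.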

Assay [8] in a line: ATG_M_06_TRANS: Attagene TRANS-FACTORIAL HepG2 Assay for M06 Transcription Factor (Internal Marker) (AID 2282983).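 Also: reporter transcript level by RT-PCR then capillary electrophoresis fluorescence.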 Conditions: HepG2 Attagene TRANS M06 internal marker reporter. The gist of the method: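 Cells: HepG2, transient multi-reporter transfection. Exposure: 24 h. Detection: RT-PCR, 6-FAM labelling, HpaI digestion (2 h, 37 °C), capillary electrophoresis. Baseline: DMSO.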

Assay [9] deals with Retinoic acid receptor RXR-alpha (Homo sapiens) (UniProt P19793). The experiment in a line: ATG_RXRa_TRANS: Attagene TRANS-FACTORIAL HepG2 Assay for human Retinoid X Receptor alpha (RXRa) (AID 2283012). An outline of the steps: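 HepG2 cells transiently transfected with multiplexed GAL4-UAS reporter units and chimeric NR-GAL4 fusions, dosed 24 h. Reporter mRNA measured by RT-PCR, FAM labelling, HpaI digestion and capillary electrophoresis; gain-of-signal fitted relative to DMSO baseline.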
Chain of Retinoic acid receptor RXR-alpha (Homo sapiens) (P19793 whole entry, looked up, the tested form may be a part): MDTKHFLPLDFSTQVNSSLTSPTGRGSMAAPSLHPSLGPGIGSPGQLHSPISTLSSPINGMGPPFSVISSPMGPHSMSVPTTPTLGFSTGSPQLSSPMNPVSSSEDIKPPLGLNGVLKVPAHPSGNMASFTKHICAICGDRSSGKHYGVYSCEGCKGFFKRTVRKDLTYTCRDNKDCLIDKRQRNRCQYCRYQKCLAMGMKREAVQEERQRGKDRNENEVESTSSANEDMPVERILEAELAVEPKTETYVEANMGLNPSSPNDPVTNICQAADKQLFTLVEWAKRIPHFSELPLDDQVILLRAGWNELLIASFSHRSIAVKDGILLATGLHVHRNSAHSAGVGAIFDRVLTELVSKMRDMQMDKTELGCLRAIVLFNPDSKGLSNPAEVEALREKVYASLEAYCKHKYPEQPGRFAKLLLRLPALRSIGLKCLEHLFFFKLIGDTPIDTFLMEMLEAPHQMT

For assay [10], the target named is Cellular tumor antigen p53 (Homo sapiens) (UniProt P04637). Briefly: TOX21_p53_BLA_p2_ratio: Tox21 HCT-116 p53 Agonism Beta-lactamase Assay, Ratio, Phase 2 (AID 2283592). An outline of the steps:
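Gain-of-signal p53 agonism was scored from the beta-lactamase FRET ratio (460/530 nm, 405 nm excitation) in HCT116 cells treated 16 h at 37C, 5% CO2, with DMSO serving as negative control and baseline.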

Assay [11] has the same target. The experiment in a line: TOX21_p53_BLA_p3_ratio: Tox21 HCT-116 p53 Agonism Beta-lactamase Assay, Ratio, Phase 3 (AID 2283596). The gist of the method:
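HCT116 p53-bla cells (4000/well) given compound in DMSO (217-fold dilution) after 5 h, incubated 16 h at 37C. CCF4-AM substrate 2 h at room temperature; 460/530 nm emission ratio, gain fitted against DMSO.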

The target is the same in assay [12]. Briefly: TOX21_p53_BLA_p5_ratio: Tox21 HCT-116 p53 Agonism Beta-lactamase Assay, Ratio, Phase 5 (AID 2283599). The gist of the method:
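HCT-116 cells carrying a p53-inducible beta-lactamase reporter were seeded at 4000 cells/well and dosed after 5 h with compound in DMSO (217-fold dilution). After 16 h at 37C, CCF4-AM substrate was added for 2 h, and the 460/530 nm emission ratio was scored as gain-of-signal versus DMSO.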

The target is the same in assay [13]. The experiment in a line: TOX21_p53_BLA_p4_ratio: Tox21 HCT-116 p53 Agonism Beta-lactamase Assay, Ratio, Phase 4 (AID 2283601). An outline of the steps:
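HCT116 cells carrying an inducible beta-lactamase reporter were plated at 4000 cells/well, rested 5 h, then exposed to compounds in DMSO (217-fold dilution) for 16 h at 37C. CCF4-AM substrate was loaded 2 h at room temperature; 460/530 nm emission ratio scored gain-of-signal versus DMSO.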

The nature of assay [14]: ATG_M_19_TRANS: Attagene TRANS-FACTORIAL HepG2 Assay for M19 Transcription Factor (Internal Marker) (AID 2282974). Conditions: HepG2 Attagene TRANS-FACTORIAL M19 internal marker reporter. An outline of the steps:
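Transfected HepG2 (GAL4-UAS MRTUs), 24 h compound, TriZol RNA, DNase-treated RT, reporter PCR, FAM label, HpaI digest, CE fluorescence; gain vs DMSO.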

For assay [15], the target named is Hepatocyte nuclear factor 4-alpha (Homo sapiens) (UniProt P41235). The experiment in a line: ATG_HNF4a_TRANS: Attagene TRANS-FACTORIAL HepG2 Assay for human Hepatocyte Nuclear Factor 4 alpha (HNF4a) (AID 2282982). As to conditions: HepG2 HNF4a transactivation reporter, mRNA readout. The gist of the method:
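HepG2 cells transiently transfected with multiplexed GAL4-UAS reporter units responsive to chimeric NR-GAL4 proteins; compound exposure 24 h. Reporter mRNA quantified by RT-PCR, 6-FAM labelling, HpaI digestion and capillary electrophoresis; gain of signal versus DMSO baseline.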

In assay [16] the target is Nuclear respiratory factor 1 (Homo sapiens) (UniProt Q16656). The experiment in a line: ATG_NRF1_CIS: Attagene CIS-FACTORIAL HepG2 Assay for human Nuclear Respiratory Factor 1 (NRF1) Orphan Gene (AID 2282987; active = hit-call score of the fitted dose curve at least 0.9, where 1 is the maximum; inactive = score below 0.9). As to conditions: HepG2 NRF1 cis-element reporter, Attagene multiplex; actives raise or lower the signal. The gist of the method: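 Measured: fluorescent reporter-specific RT-PCR products from transfected HepG2 cells, separated by capillary electrophoresis. Exposure lasted 24 h. Analysis used bidirectional curve fitting with DMSO as negative control.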
Chain of Nuclear respiratory factor 1 (Homo sapiens) (Q16656 whole entry, looked up): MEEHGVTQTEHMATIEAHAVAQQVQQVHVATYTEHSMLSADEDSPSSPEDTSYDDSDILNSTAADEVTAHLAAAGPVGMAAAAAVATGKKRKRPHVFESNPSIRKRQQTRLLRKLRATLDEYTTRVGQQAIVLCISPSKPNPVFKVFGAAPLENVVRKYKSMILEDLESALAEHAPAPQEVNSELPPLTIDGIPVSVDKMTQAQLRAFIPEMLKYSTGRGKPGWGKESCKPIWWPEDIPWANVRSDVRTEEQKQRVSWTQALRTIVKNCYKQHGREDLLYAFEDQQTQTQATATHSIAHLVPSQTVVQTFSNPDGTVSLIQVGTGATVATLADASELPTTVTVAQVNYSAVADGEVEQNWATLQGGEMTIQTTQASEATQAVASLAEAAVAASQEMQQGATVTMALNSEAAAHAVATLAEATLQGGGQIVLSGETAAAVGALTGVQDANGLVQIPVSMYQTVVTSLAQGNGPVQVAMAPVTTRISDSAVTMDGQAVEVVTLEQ

Assay [17] in a line: ATG_NFI_CIS: Attagene CIS-FACTORIAL HepG2 Assay for human Nuclear Factor I (NFI) (AID 2282989; active = hit-call score of the fitted dose curve at least 0.9, where 1 is the maximum; inactive = score below 0.9). As to conditions: HepG2 cis-regulatory reporter, NFI response element transcription; actives raise or lower the signal. An outline of the steps:
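Transient MRTU transfection of HepG2 → 24 h chemical dosing → total RNA, oligo(dT) RT → PCR, 6-FAM primer extension, HpaI cut → capillary electrophoresis. Endpoint fitted bidirectionally relative to DMSO.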

Assay [18] addresses Nuclear receptor subfamily 1 group I member 2 (Homo sapiens) (UniProt O75469). Briefly: ATG_PXR_TRANS: Attagene TRANS-FACTORIAL HepG2 Assay for human Pregnane X Receptor (PXR) (AID 2283008). The gist of the method:
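HepG2 cells transiently transfected with multiple reporter units, here a PXR-GAL4 chimera driving a GAL4-UAS reporter; 24 h compound exposure. Reporter mRNA measured by RT-PCR, FAM labelling and capillary electrophoresis; gain of signal fitted against DMSO baseline.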

For assay [19], the target named is human Retinoid X Receptor beta (RXRb), RXRB (gene 6257) (UniProt P28702). Briefly: ATG_RXRb_TRANS: Attagene TRANS-FACTORIAL HepG2 Assay for human Retinoid X Receptor beta (RXRb) (AID 2283013). The gist of the method: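 HepG2 cells transiently transfected with multiplexed reporter units driven by GAL4-UAS and exogenous chimeric NR-Gal4 proteins; treated 24 h. Reporter mRNA measured by RT-PCR, 6-FAM labelling and capillary electrophoresis; gain-of-signal fitted versus DMSO baseline.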
Chain of human Retinoid X Receptor beta (RXRb), RXRB (gene 6257) (P28702 whole entry, looked up, the tested form may be a part): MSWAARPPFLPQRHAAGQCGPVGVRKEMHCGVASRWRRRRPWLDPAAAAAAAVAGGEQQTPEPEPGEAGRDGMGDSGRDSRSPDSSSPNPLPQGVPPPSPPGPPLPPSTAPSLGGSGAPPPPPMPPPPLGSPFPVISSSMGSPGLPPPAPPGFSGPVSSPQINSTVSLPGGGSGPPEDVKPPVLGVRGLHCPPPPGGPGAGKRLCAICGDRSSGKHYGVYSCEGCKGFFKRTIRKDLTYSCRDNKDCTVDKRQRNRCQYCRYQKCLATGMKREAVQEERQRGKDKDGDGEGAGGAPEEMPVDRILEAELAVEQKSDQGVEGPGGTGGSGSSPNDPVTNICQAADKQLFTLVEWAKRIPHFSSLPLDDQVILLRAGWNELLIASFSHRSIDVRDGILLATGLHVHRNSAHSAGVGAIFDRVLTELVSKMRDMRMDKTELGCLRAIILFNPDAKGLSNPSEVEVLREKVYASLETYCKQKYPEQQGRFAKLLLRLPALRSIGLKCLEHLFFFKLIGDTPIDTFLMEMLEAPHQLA

The nature of assay [20]: TOX21_p53_BLA_p5_viability: Viability Assessment in the Tox21 HCT-116 p53 Agonism Beta-lactamase Assay, Phase 5 (AID 2283600). The gist of the method:
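After the 460/530 nm beta-lactamase measurement, the wells received an ATP-detection luciferase reagent; signal was read 30 min later at RT. Compound treatment lasted 16 h on cells pre-incubated 5 h post-seeding.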

Inconclusive results are not listed. Calls of active or inactive are those of the source. The calls were made as follows, unless noted: active = hit-call score of the fitted dose curve at least 0.9, where 1 is the maximum; inconclusive = response in the unintended direction; inactive = score below 0.9.

Chain of Nuclear receptor subfamily 1 group I member 2 (Homo sapiens) (O75469 whole entry, looked up, the tested form may be a part): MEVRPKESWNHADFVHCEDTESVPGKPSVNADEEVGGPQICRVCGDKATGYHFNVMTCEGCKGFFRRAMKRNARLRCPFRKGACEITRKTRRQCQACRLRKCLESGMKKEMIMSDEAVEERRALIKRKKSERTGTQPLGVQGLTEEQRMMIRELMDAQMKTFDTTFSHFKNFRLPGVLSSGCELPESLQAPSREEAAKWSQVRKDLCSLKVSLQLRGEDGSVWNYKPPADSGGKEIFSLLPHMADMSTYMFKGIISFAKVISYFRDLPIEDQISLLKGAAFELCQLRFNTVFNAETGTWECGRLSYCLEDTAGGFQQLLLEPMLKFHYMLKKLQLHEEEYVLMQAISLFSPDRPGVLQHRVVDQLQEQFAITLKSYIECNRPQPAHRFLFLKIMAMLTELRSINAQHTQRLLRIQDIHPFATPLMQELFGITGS
Chain of Cellular tumor antigen p53 (Homo sapiens) (P04637 whole entry, looked up): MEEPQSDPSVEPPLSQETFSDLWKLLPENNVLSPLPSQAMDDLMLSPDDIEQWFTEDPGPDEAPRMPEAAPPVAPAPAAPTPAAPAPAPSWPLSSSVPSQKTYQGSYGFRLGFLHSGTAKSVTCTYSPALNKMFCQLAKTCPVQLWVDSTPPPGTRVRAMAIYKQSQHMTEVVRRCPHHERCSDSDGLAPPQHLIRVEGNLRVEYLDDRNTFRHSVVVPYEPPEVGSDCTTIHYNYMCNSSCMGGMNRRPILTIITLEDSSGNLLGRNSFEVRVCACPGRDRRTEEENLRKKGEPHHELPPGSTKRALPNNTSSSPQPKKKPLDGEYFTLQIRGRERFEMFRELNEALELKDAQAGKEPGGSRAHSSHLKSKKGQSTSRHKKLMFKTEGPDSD
Chain of Hepatocyte nuclear factor 4-alpha (Homo sapiens) (P41235 whole entry, looked up, the tested form may be a part): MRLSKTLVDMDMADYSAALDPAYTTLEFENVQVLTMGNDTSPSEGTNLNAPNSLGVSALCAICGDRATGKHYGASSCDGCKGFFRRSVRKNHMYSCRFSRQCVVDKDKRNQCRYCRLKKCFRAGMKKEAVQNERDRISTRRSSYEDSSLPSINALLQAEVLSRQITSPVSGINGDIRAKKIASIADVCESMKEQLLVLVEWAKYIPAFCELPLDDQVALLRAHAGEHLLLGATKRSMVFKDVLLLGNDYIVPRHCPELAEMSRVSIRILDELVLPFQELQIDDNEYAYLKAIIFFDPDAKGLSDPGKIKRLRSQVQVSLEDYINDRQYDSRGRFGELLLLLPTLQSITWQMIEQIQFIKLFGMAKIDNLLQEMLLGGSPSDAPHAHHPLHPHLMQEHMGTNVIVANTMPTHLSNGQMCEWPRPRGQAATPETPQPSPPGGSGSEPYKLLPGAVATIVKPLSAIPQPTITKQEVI

`Nc1ccccc1`: the call in assay [1], in assay [2], in assay [3], in assay [4], in [5] and in assay [6] was inactive. Also, the compound was classed as inactive in assay [7], in [8], in [9], in assay [10], in assay [11] and in assay [12]. Besides, in assay [13], the result was inactive.
On to `SCc1ccco1`, for which the call in [3], in assay [4], in assay [5], in assay [7], in assay [14] and in [15] was inactive. Also, the result in [8], in [16], in assay [17], in [18] and in assay [19] was inactive.
Regarding `CCCCOP(=O)(O)OCCCC`, the compound was classed as inactive in [3], in [4], in assay [5], in assay [7], in [15] and in assay [8]. The result in assay [16], in assay [17] and in assay [18] was inactive.
`CC(C)c1ccc(O)cc1`: the compound was called inactive in [1], in assay [3], in assay [4], in assay [5], in assay [8] and in assay [16]. Further, the compound was called inactive in assay [18], in assay [9], in assay [11], in assay [12], in assay [20] and in [13]. For the same compound, the concentration at half-maximal activity (AC50) in [19] was 74.9 µM (active).
`O=S(=O)(O)OOS(=O)(=O)O`: the result in assay [2], in assay [5], in assay [6], in [7], in assay [14] and in assay [15] was inactive. The compound was called inactive in assay [8], in assay [16], in assay [17] and in [19].
`CCOC(=O)COc1ccc(Cl)cc1Cl`: the result in assay [1], in [2], in assay [3], in [4], in assay [6] and in [8] was inactive. The compound was classed as inactive in assay [17], in assay [18], in assay [10], in [11], in [12] and in assay [20]. The result in assay [13] was inactive.
As to `CCc1cccc(C)c1N(C(=O)CCl)[C@@H](C)COC`, the outcome in assay [1], in [4], in assay [14], in [8], in assay [16] and in assay [17] was inactive. Besides, the call in assay [19], in assay [10], in assay [11], in [12], in assay [20] and in assay [13] was inactive. Besides, in assay [18], the AC50 is 0.18 µM (active).
Regarding `CC=Cc1ccc2c(c1)OCO2`, the result in assay [4], in assay [6], in [14], in assay [15], in assay [16] and in assay [17] was inactive. The result in assay [18], in [9], in [19], in assay [10], in [11] and in assay [12] was inactive. Moreover, in [13], the outcome was inactive.
Consider `Nc1cc(Cl)cc(Cl)c1`, for which the compound was classed as inactive in [1], in assay [2], in assay [4], in [5], in [6] and in assay [7]. Also, the compound was called inactive in [14], in assay [15], in assay [16], in assay [17], in assay [18] and in assay [19]. For the same compound, the outcome in assay [10], in assay [11], in [12], in assay [20] and in assay [13] was inactive.
In the case of `CN1C(=O)CCS(=O)(=O)C1c1ccc(Cl)cc1` (stereo not given), the compound was classed as inactive in assay [1], in assay [2], in assay [3], in [4], in assay [6] and in assay [7]. In addition, the call in [15], in assay [8], in assay [16], in [17] and in assay [18] was inactive.
As for `CCC(=O)c1ccc(Cl)cc1`, the outcome in assay [1], in assay [2], in assay [3], in assay [4], in assay [5] and in assay [6] was inactive. Further, the result in assay [7], in assay [15], in assay [8], in assay [18], in assay [9] and in assay [19] was inactive.

The AC50 is the concentration giving half of the maximal activity seen.
